Laboratory results as given in the supplement of paper PMC6555819.

Tests used:
Assay in all cases: PBM binding z-score (relative to random genomic background probes); higher = stronger binding; sequences stand for … in GC…GCGATTGACAGCGTAGAATGAAGG
[1] = system: RARb homodimer (NR concentration 270 nM)
Summary of the method: (§1)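 For binding z-scores, the reference was random background probes on custom Agilent 4×180K protein-binding microarrays. These arrays were incubated 1 h with ligand-free nuclear receptor dimers in PBS pH 7.4, 2% milk, 0.02% Triton X-100, 1 mM DTT, 0.2 mg/mL BSA and 0.4 mg/ml salmon testes DNA. Fluorescence was scanned after antibody detection of each partner (one per run) and regression-normalized.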

[2] = system: RARg:RXRa (NR concentration 270 nM, RXRa partner concentration 90 nM)
Summary of the method: as §1

[3] = system: RARg homodimer (NR concentration 270 nM)
Summary of the method: as §1

[4] = system: RXRa DBDmut IVT, anti-RXR (DBD mutation: RXRa K156A/R161A, NR concentration 90 nM)
Summary of the method: as §1

[5] = system: RXRa homodimer (NR concentration 180 nM)
Summary of the method: as §1

[6] = system: THRa:RXRa (NR concentration 90 nM, RXRa partner concentration 90 nM)
Summary of the method: as §1

[7] = system: THRa homodimer (NR concentration 90 nM)
Summary of the method: as §1

[8] = system: VDR:RXRa (NR concentration 270 nM, RXRa partner concentration 90 nM)
Summary of the method: as §1

[9] = system: VDR homodimer (NR concentration 270 nM)
Summary of the method: as §1

CGTCGAAGGTCAAAGGTCAGTGAAGAGATGACGG
PBM binding z-score [1]: 5.17 | PBM binding z-score [2]: 8.72 | PBM binding z-score [3]: 7.78 | PBM binding z-score [4]: 3.05 | PBM binding z-score [5]: 9.99 | PBM binding z-score [6]: 4.58 | PBM binding z-score [7]: 0.832 | PBM binding z-score [8]: 6.4 | PBM binding z-score [9]: 2.54

CCAGACAGGTGAAAGGTAACTGAGTCTGGTACGC
PBM binding z-score [1]: 0.792 | PBM binding z-score [2]: 1.55 | PBM binding z-score [3]: 0.856 | PBM binding z-score [4]: -0.0997 | PBM binding z-score [5]: 2.19 | PBM binding z-score [6]: 0.931 | PBM binding z-score [7]: -0.381 | PBM binding z-score [8]: 0.972 | PBM binding z-score [9]: -0.0816

CCTTACGGGTCACTCCAGGTTATAGAATCGGAGT
PBM binding z-score [1]: 3.06 | PBM binding z-score [2]: 4.57 | PBM binding z-score [3]: 4.54 | PBM binding z-score [4]: 1.91 | PBM binding z-score [5]: 4.61 | PBM binding z-score [6]: 5.18 | PBM binding z-score [7]: 0.576 | PBM binding z-score [8]: 4.17 | PBM binding z-score [9]: 1.39

TCTCGGAGGAGACGAAAGGTCAGAGCTCGACATC
PBM binding z-score [1]: 4.19 | PBM binding z-score [2]: 3.79 | PBM binding z-score [3]: 3.46 | PBM binding z-score [4]: 0.134 | PBM binding z-score [5]: 4.08 | PBM binding z-score [6]: 2.42 | PBM binding z-score [7]: 0.0723 | PBM binding z-score [8]: 1.87 | PBM binding z-score [9]: 0.0625

GCTAGCAGGCCACTTGGGTCACTCAATGACGGGC
PBM binding z-score [1]: 2.08 | PBM binding z-score [2]: 1.11 | PBM binding z-score [3]: 1.41 | PBM binding z-score [4]: -0.454 | PBM binding z-score [5]: 0.892 | PBM binding z-score [6]: 1.67 | PBM binding z-score [7]: 0.36 | PBM binding z-score [8]: 0.83 | PBM binding z-score [9]: 0.24

TCTTGTCGATCAACAGGAGGTTAAGAAAGATCGA
PBM binding z-score [1]: 0.439 | PBM binding z-score [2]: 0.322 | PBM binding z-score [3]: 0.198 | PBM binding z-score [4]: 0.168 | PBM binding z-score [5]: 0.805 | PBM binding z-score [6]: 0.59 | PBM binding z-score [7]: -0.736 | PBM binding z-score [8]: 0.427 | PBM binding z-score [9]: -0.499

ATCTCTAGGTAAGACTCAGTCCAGTGAAGAACGC
PBM binding z-score [1]: 0.112 | PBM binding z-score [2]: 0.208 | PBM binding z-score [3]: 0.132 | PBM binding z-score [4]: 0.459 | PBM binding z-score [5]: 0.144 | PBM binding z-score [6]: 0.31 | PBM binding z-score [7]: 0.282 | PBM binding z-score [8]: 0.327 | PBM binding z-score [9]: 0.336

TCATATAGGTATATGCTAGGTGAAAGTCCGATCT
PBM binding z-score [1]: 0.347 | PBM binding z-score [2]: 0.291 | PBM binding z-score [3]: 0.277 | PBM binding z-score [4]: 1.6 | PBM binding z-score [5]: 0.588 | PBM binding z-score [6]: 1.23 | PBM binding z-score [7]: 0.758 | PBM binding z-score [8]: 0.832 | PBM binding z-score [9]: -0.0233

CCTTACGGGTCAAGGTTATAGCTCGGGTGGTACG
PBM binding z-score [1]: 3.57 | PBM binding z-score [2]: 4.65 | PBM binding z-score [3]: 4.28 | PBM binding z-score [4]: 0.811 | PBM binding z-score [5]: 4.81 | PBM binding z-score [6]: 3.01 | PBM binding z-score [7]: 1.1 | PBM binding z-score [8]: 3.3 | PBM binding z-score [9]: 1.18

ATCGAAAGGTCGTTAGGTGAGTATACAGAAAGGC
PBM binding z-score [1]: 2.59 | PBM binding z-score [2]: 3.91 | PBM binding z-score [3]: 3.44 | PBM binding z-score [4]: 2.2 | PBM binding z-score [5]: 3.98 | PBM binding z-score [6]: 2.51 | PBM binding z-score [7]: 0.793 | PBM binding z-score [8]: 3.58 | PBM binding z-score [9]: 1.84

CCTACTGGGCCAAAGGTTATTGATTCCAATGCTC
PBM binding z-score [1]: 1.57 | PBM binding z-score [2]: 2.07 | PBM binding z-score [3]: 0.739 | PBM binding z-score [4]: 0.31 | PBM binding z-score [5]: 2.12 | PBM binding z-score [6]: 1.13 | PBM binding z-score [7]: -0.123 | PBM binding z-score [8]: 1.34 | PBM binding z-score [9]: 0.0494

TCTGGTAGATCAGCAGGTTAAGAAAGCTGGCCAA
PBM binding z-score [1]: -0.132 | PBM binding z-score [2]: -0.135 | PBM binding z-score [3]: -0.628 | PBM binding z-score [4]: 0.128 | PBM binding z-score [5]: 0.256 | PBM binding z-score [6]: 0.0552 | PBM binding z-score [7]: -0.418 | PBM binding z-score [8]: 0.0223 | PBM binding z-score [9]: -0.56

CCGAGTTGGTTATGGGGCATTCAGGCAACGGTGA
PBM binding z-score [1]: 0.393 | PBM binding z-score [2]: -0.17 | PBM binding z-score [3]: -0.319 | PBM binding z-score [4]: 1.14 | PBM binding z-score [5]: 0.0354 | PBM binding z-score [6]: 0.111 | PBM binding z-score [7]: 0.472 | PBM binding z-score [8]: 0.221 | PBM binding z-score [9]: 0.996

AGAACGAGGGCACGCTGAGTGGATAGCAGAGTAG
PBM binding z-score [1]: 0.942 | PBM binding z-score [2]: 1.87 | PBM binding z-score [3]: 2.16 | PBM binding z-score [4]: 1.48 | PBM binding z-score [5]: 1.47 | PBM binding z-score [6]: 1.66 | PBM binding z-score [7]: -0.0727 | PBM binding z-score [8]: 0.617 | PBM binding z-score [9]: 0.664

ATACCAAGGTGATTGTGAGGTCGTTGATACTAAC
PBM binding z-score [1]: 2.03 | PBM binding z-score [2]: 2.19 | PBM binding z-score [3]: 1.08 | PBM binding z-score [4]: 1.27 | PBM binding z-score [5]: 1.59 | PBM binding z-score [6]: 3.66 | PBM binding z-score [7]: 2.94 | PBM binding z-score [8]: 3.53 | PBM binding z-score [9]: 3.33

TCTCGGAGGACACGAAAGATCAGAGCTCGACATC
PBM binding z-score [1]: 0.303 | PBM binding z-score [2]: 0.634 | PBM binding z-score [3]: 1.18 | PBM binding z-score [4]: 0.716 | PBM binding z-score [5]: 0.321 | PBM binding z-score [6]: 1.2 | PBM binding z-score [7]: 0.159 | PBM binding z-score [8]: 0.0612 | PBM binding z-score [9]: -0.53

CTACCAAGGTGAACAAGGTCGTGGATTACTATTC
PBM binding z-score [1]: 2.22 | PBM binding z-score [2]: 2.24 | PBM binding z-score [3]: 1.63 | PBM binding z-score [4]: 0.592 | PBM binding z-score [5]: 2.7 | PBM binding z-score [6]: 3.64 | PBM binding z-score [7]: 2.18 | PBM binding z-score [8]: 5.77 | PBM binding z-score [9]: 1.27

TCTAATAGTTGAAGGGCAACCGACGAGTCCGTTT
PBM binding z-score [1]: 1.24 | PBM binding z-score [2]: 0.639 | PBM binding z-score [3]: 0.887 | PBM binding z-score [4]: 1.7 | PBM binding z-score [5]: 0.869 | PBM binding z-score [6]: 0.0071 | PBM binding z-score [7]: -0.423 | PBM binding z-score [8]: 0.759 | PBM binding z-score [9]: 1.41

GCTTTTAGTTGAAAGGGCAACCGAATGATTCTCG
PBM binding z-score [1]: 1.78 | PBM binding z-score [2]: 1.2 | PBM binding z-score [3]: 1.29 | PBM binding z-score [4]: 0.971 | PBM binding z-score [5]: 1.06 | PBM binding z-score [6]: 0.54 | PBM binding z-score [7]: -0.708 | PBM binding z-score [8]: 0.313 | PBM binding z-score [9]: -0.32

CCTATCAGGCCAGGGTCACTCAAGCATTTCGCTT
PBM binding z-score [1]: 2.88 | PBM binding z-score [2]: 3.19 | PBM binding z-score [3]: 2.62 | PBM binding z-score [4]: 0.325 | PBM binding z-score [5]: 3.65 | PBM binding z-score [6]: 3.19 | PBM binding z-score [7]: 1.36 | PBM binding z-score [8]: 2.73 | PBM binding z-score [9]: 1.33

ACTAGCACGCCAAGTTTGGGTCACTCAAACAAAG
PBM binding z-score [1]: 1.5 | PBM binding z-score [2]: 0.693 | PBM binding z-score [3]: 0.804 | PBM binding z-score [4]: -0.276 | PBM binding z-score [5]: 0.756 | PBM binding z-score [6]: 2.02 | PBM binding z-score [7]: 0.988 | PBM binding z-score [8]: 0.247 | PBM binding z-score [9]: -0.0889

TCGAGTAGGTTACCCATGGGGCATTCAGCTTTCT
PBM binding z-score [1]: 0.802 | PBM binding z-score [2]: 1.61 | PBM binding z-score [3]: 0.414 | PBM binding z-score [4]: 0.106 | PBM binding z-score [5]: 0.689 | PBM binding z-score [6]: 0.2 | PBM binding z-score [7]: -0.507 | PBM binding z-score [8]: -0.0423 | PBM binding z-score [9]: -0.557

GCGACTGGGGCAAAGCAGGTTCCCATAAGGTTGG
PBM binding z-score [1]: 0.109 | PBM binding z-score [2]: -0.179 | PBM binding z-score [3]: 0.0897 | PBM binding z-score [4]: -0.512 | PBM binding z-score [5]: -0.314 | PBM binding z-score [6]: 1.38 | PBM binding z-score [7]: -0.261 | PBM binding z-score [8]: -0.543 | PBM binding z-score [9]: -0.513

ATATGTATGTTATCGGGTCATTCAGTTTGCGCAT
PBM binding z-score [1]: 2.47 | PBM binding z-score [2]: 2.01 | PBM binding z-score [3]: 1.75 | PBM binding z-score [4]: 1.81 | PBM binding z-score [5]: 2.28 | PBM binding z-score [6]: 3.26 | PBM binding z-score [7]: 2.66 | PBM binding z-score [8]: 4.9 | PBM binding z-score [9]: 3.18

TGAATGAGGTTAAAGACCAGGGAACGTGGCGTCG
PBM binding z-score [1]: 0.539 | PBM binding z-score [2]: 1.91 | PBM binding z-score [3]: 0.92 | PBM binding z-score [4]: 0.895 | PBM binding z-score [5]: 2.95 | PBM binding z-score [6]: 2.14 | PBM binding z-score [7]: 0.297 | PBM binding z-score [8]: 1.09 | PBM binding z-score [9]: 0.179

TCTTGTTGGTCAAAGGTCACACACTCGAAATGCG
PBM binding z-score [1]: 5.33 | PBM binding z-score [2]: 7.36 | PBM binding z-score [3]: 6.57 | PBM binding z-score [4]: 2.02 | PBM binding z-score [5]: 8.27 | PBM binding z-score [6]: 4.21 | PBM binding z-score [7]: 2.56 | PBM binding z-score [8]: 5.23 | PBM binding z-score [9]: 3.06
